Sampled rows, rich in hits. Any-hit rate of the full collection: about 7.4%.
SMN2 splice up: increases expression of the SMN2 splice variant; HEK293 SMN2-luciferase splicing reporter, luminescence, 30-36 h; Potency, µM (top dose mostly 46.1 µM), for inactives: top-dose activity change, positive = activation, usual class: activators; 210,000 compounds, 2.8% hits; also: % of control where 0% means no effect; nearly all actives have a fitted effect of over 55% in size
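HEK293 cells carry an SMN2 […]–luciferase reporter in which exon 7 inclusion puts luciferase in frame. Cells were plated 10-12 h before compound addition, then incubated 30-36 h at 37C. ONE-Glo luminescence was read; sodium butyrate at 4.5 mM final served as control.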
ELG1 genotox: inducers of genotoxicity in HEK293T ELG1-luciferase cells; HEK293T ELG1-luciferase reporter, luminescence, 16 h; AID 504466; Potency, µM (doses to about 46 µM), for the others: at the highest dose activity change, positive = activation, actives largely listed as activators; 330,000 compounds, 1.3% hits; also: % of control where 0% means no effect; nearly all actives have a fitted effect of over 60% in size
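Genotoxic stress is detected as increased luminescence from luciferase-tagged ELG1 in HEK293T cells, measured with ONE-Glo after a 16 hr treatment at 37 °C.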
Rab9 promoter act: activates the Rab9 promoter. AID 485297. 320,000 compounds, 2.8% hits. Huh7 Rab9 promoter-luciferase reporter, luminescence, 24 h. Potency, µM (series often up to 9.22 µM), inactives show at the highest dose activation, negative = inhibition, hits mostly activators; also: % of control where 0% means no effect; nearly all actives have a fitted effect of over 60% in size
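Using Huh7 cells stably transfected with Rab9 promoter–luciferase, compounds were incubated 24 h at 37 °C, 5% CO2; luciferase luminescence was read 10 min after reagent addition.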
p53 reactivator: mutant p53 re-activation in reporter cells | Potency, µM (series often up to 92.2 µM), without a hit: at the highest dose activity change, positive = activation, most hits filed as activators | 320,000 compounds, 0.063% hits | H1299 p53-A138V BP100-luciferase reporter, luminescence, 24 h | AID 504706; also: % of control where 0% means no effect; nearly all actives have a fitted effect of over 45% in size
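p53-null H1299 cells stably carrying temperature-sensitive p53-A138V and a BP100-luciferase reporter were pinned with compounds (4-point, 1:5 series) and held 24 hrs at 37 deg C. Luminescence was read 10 min after detection reagent.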
FLuc modulator: counter-screen for miR-21 project: firefly luciferase inhibitors or activators. 360,000 compounds, 6.9% hits. purified FLuc, Km substrates, luminescence inhibition. Potency, µM (doses to about 57.5 µM), inactives show top-dose activity change, negative = inhibition, most hits filed as inhibitors;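 also: plate controls were vehicle for no effect and reference inhibitor for full effect; nearly all actives have a fitted effect of over 55% in size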
Target sequence (P08659 whole entry, looked up): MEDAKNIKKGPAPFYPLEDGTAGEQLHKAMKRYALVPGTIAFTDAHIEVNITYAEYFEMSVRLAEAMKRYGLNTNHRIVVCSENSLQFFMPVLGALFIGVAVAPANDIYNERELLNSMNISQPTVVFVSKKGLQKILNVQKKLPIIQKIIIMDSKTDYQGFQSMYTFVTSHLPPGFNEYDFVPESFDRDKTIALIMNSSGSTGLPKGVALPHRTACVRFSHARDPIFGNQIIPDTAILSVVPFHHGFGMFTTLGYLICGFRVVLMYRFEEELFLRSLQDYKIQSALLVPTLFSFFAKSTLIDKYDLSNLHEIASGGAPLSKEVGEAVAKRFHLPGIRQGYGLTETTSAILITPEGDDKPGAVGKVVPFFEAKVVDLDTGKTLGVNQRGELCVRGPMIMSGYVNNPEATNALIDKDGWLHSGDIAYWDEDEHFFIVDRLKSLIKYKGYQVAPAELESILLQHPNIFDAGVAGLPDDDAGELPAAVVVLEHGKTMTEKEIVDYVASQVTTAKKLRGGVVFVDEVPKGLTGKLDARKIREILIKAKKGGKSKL
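Biochemical qHTS of compounds, final roughly 60 µM downward over six points, against 10 nM purified firefly luciferase using Km concentrations of substrates (10 uM D-luciferin, 10 uM ATP) in Tris acetate pH 7.5 buffer; luminescence output.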
NPC1 prom act: NPC1 promoter activation. 320,000 compounds, 2.4% hits. AID 485313. Potency, µM (doses to about 9.22 µM), without a hit: top-dose activation, actives largely listed as activators. Huh7 NPC1 promoter luciferase reporter, 24 h; also: % of control where 0% means no effect; nearly all actives have a fitted effect of over 60% in size
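Luminescence read-out of NPC1 promoter-driven luciferase in stably transfected Huh7 cells; compounds delivered in DMSO and left 24 h at 37C, 5% CO2, qHTS titration format.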
* hit, by the source's call; ? = inconclusive; nt = no result given; [ ] = dose if it differs, or a comment. Calls follow the shape of the dose curve; as a rule, active = well fitted curve in the direction sought with a large enough effect; inconclusive = small, poorly fitted or top-dose-only effect, or another doubt; inactive = no such curve, though single readings can be large; an effect the other way counts as inactive or inconclusive. Potency is read from the fitted curve at half-maximal effect.

SMILES	SMN2 splice up	ELG1 genotox	Rab9 promoter act	p53 reactivator	FLuc modulator	NPC1 prom act
Cc1ccc(Cl)cc1N1CCN(C(=O)C(C)n2ncn3cccc3c2=O)CC1 (centres undefined)	nt	-8.0%	5.0%	1.1%	0.6%	2.0%
CCCCNS(=O)(=O)c1ccc2nc(-c3cccnc3)cc(C(=O)NCCCOC)c2c1	5.5%	6.9%	-9.4%	-2.5%	-0.5%	-3.9%
O=C(Nc1ccon1)c1cnc2sccn2c1=O	nt	1.0%	11.6%	?	-19.7%	21.2%
CCOc1ccc(C(=O)Nc2cccc(C(=O)O)c2C)cc1Cl	0.501µM*	-10.2%	?	-5.3%	3.38µM*	?
O=C(CSc1nnc(CNC(=O)c2ccccc2)o1)NCc1ccco1	nt	2.8%	8.0%	?	-1.1%	-0.8%
CC(C)NC(=O)CCc1nnc(Cc2cccc(C(F)(F)F)c2)o1	nt	?	?	?	15.1µM*	?
N#Cc1cccc(NC(=O)N2CCC3(CC2)CCN(C(=O)c2cccc(F)c2)CC3)c1	-36.2%	nt	nt	nt	nt	nt
CCOC(=O)C1CCN(c2ncnc3nc[nH]c23)CC1	-9.0%	0.4%	1.0%	-3.1%	0.7%	-2.0%
O=C(COC(=O)c1ccco1)Nc1ccc2c(c1)OCCO2	-1.2%	1.0%	0.6%	0.8%	2.39µM*	-3.0%
O=C(O)C1CCC(c2ccc(-c3ccccc3)cc2)CC1 (centres undefined)	nt	?	?	-7.7%	6.75µM*	2.82µM*
Cc1ccc(C(=O)Nc2ccc3c(c2)OCO3)cc1NC(=O)c1ccco1	?	9.8%	?	2.8%	?	17.7%
Cc1nc(C(=O)NNC(=O)c2cccc(Cl)c2)c(C(F)(F)F)o1	nt	0.2%	0.2%	0.7%	5.2%	-2.7%
Clc1ccc(-n2nnc(-c3cccnc3)n2)cc1Cl	nt	?	3.16µM*	?	?	3.98µM*
Nc1nc(-c2ccccc2)c(N=Nc2ccccc2Cl)s1	-15.5%	3.2%	-2.2%	-12.1%	?	-1.6%
Cc1cc(C)c(C)c(S(=O)(=O)N2CCC(C(=O)N3CCCCCCC3)CC2)c1C	nt	-13.2%	4.6%	-0.7%	-0.6%	-0.3%
COc1ccc(C(=O)Nc2ccc(N3CCN(C(C)=O)CC3)cc2)cc1[N+](=O)[O-]	-10.6%	0.3%	0.3%	1.3%	2.5%	-7.4%
COc1ccc(OCC(=O)Nc2nc(-c3ccc(Br)cc3)ns2)cc1	nt	nt	nt	nt	10.7µM*	nt
COc1ccccc1NC(=O)c1csc2c1CCCC2	-17.6%	-0.3%	-0.8%	1.3%	19µM*	-0.5%
CN(/N=C/c1cccnc1)c1cnc2ccccc2n1	11.2µM*	?	2.82µM*	22.9%	5.36µM*	?
S=C(Nc1ccccc1)Nc1ccc(OCc2ccccc2)cc1	-11.4%	0.7%	6.6%	0.0%	3.2%	-3.1%
COc1cc(OC)cc(-c2cc3ncccc3cn2)c1	nt	10.3%	-1.1%	18.2%	?	14.4%
Cc1ccn2cc(CC(=O)O)nc2c1	nt	0.9%	3.5%	1.5%	3.1%	-4.2%
CN1CCN(CC(=O)N(C)c2nc(-c3ccccc3)cs2)CC1	-34.5%	?	2.82µM*	?	15.1µM*	3.98µM*
CCn1nnnc1SCC(=O)Nc1nc(C)c(C)s1	?	1.1%	23.4%	22.2%	-16.9%	16.9%
COc1ccc(NC(=O)CCCc2ccccc2)cc1OC	nt	18.3µM*	3.98µM*	?	?	3.55µM*
SMILES	SMN2 splice up	ELG1 genotox	Rab9 promoter act	p53 reactivator	FLuc modulator	NPC1 prom act
CC(Sc1nnc(NC2CC2)s1)C(=O)Nc1ccc(N2CCOCC2)cc1 (centres undefined)	nt	1.2%	-5.6%	-4.6%	-0.5%	1.4%
Cc1ccc(C(=O)O/N=C(\N)c2ccccc2)c(Cl)c1	nt	?	0.794µM*	-6.6%	0.0849µM*	2.24µM*
NNC(=O)c1ccc(OCC2CC(c3ccc(Cl)cc3)=NO2)cc1 (centres undefined)	nt	?	-2.8%	4.6%	8.49µM*	16.2%
CCOc1ccc(NC(=O)c2c(NC(=O)c3ccco3)sc3c2CCC(C(C)(C)C)C3)cc1 (centres undefined)	3.6%	nt	nt	nt	1.2%	nt
CSc1sccc1/C=N/O	nt	-5.0%	0.6%	-5.8%	5.1%	-0.9%
CCN(CC)c1ccc(/C=C2/C(=O)ON=C2C)cc1	-2.4%	5.8%	-2.5%	7.7%	12µM*	-2.2%
O=C(Nc1ccc2c(c1)Cc1ccccc1-2)c1cccnc1	nt	-0.8%	3.16µM*	3.1%	6.75µM*	?
CN(C)S(=O)(=O)c1cccc(NC(=O)COC(=O)c2cc(=O)c3ccccc3o2)c1	nt	2.8%	-2.7%	6.2%	-5.2%	-1.2%
CC1(C)NC(=O)N(CCCOc2ccc(Br)cc2Cl)C1=O	?	14.6µM*	?	27.0%	10.7µM*	2.82µM*
O=C(c1cc2ccccc2oc1=O)N1CCOCC1	nt	?	?	20.7%	12µM*	?
O=C1CCCN1CCCNc1ncnc2c1cnn2-c1ccc(Cl)cc1	-35.2%	18.4µM*	?	?	16.9µM*	?
COCCN(Cc1nc(-c2ccc(-c3ccccc3)cc2)oc1C)C(C)C	nt	0.92µM*	?	-13.3%	9.53µM*	-19.9%
Cc1csc2c(N3CCN(C(=O)c4ccc(C(C)(C)C)cc4)CC3)ncnc12	nt	4.7%	-4.2%	-1.4%	26.9µM*	-6.1%
C(=N\c1nc2ccccc2[nH]1)/c1cccs1	0.4%	0.8%	-0.2%	1.5%	1.07µM*	-3.8%
CCCn1nc2cc(C(=O)NC3CCCc4ccccc43)ccc2c1OCC (centres undefined)	-13.4%	-6.9%	-0.1%	-5.2%	-2.3%	-0.3%
CCN1CCN(C(=S)c2ccc(OCC(=O)NCc3ccccc3)cc2)CC1	6.6%	0.1%	-1.9%	-4.0%	1.9%	-0.3%
COc1cccc(-c2cc(C(=O)NC3CCCC3)no2)c1	11.2µM*	1.84µM*	0.631µM*	?	4.26µM*	1.41µM*
O=c1c2[nH]c3ccccc3c2ncn1CCC1=CCCCC1	23.5%	11.6%	?	13.7%	1.2%	2.51µM*
Cc1ccc(CNC(C)c2ccccc2)s1 (centres undefined)	-1.8%	nt	nt	nt	1.0%	nt
COc1ccc(/C=C/C(=O)Nc2ccccc2C(=O)N2CCCC2)cc1	7.5%	15.4%	?	27.9%	9.53µM*	?
Cc1cccc(NC(=O)Nc2ccc(F)cc2)n1	-3.6%	11.5%	?	?	8.49µM*	?
Cc1cc(NC2CCCCC2)nc(-n2nc(C)cc2C)n1	nt	nt	-13.0%[46.1 µM]	nt	nt	2.5%[46.1 µM]
CC1CCCN(c2c3c(nc4ccccc24)CCCC3)C1 (centres undefined)	nt	-11.0%	1.2%[1.84 µM]	3.1%	-0.3%	-5.0%

Source: PubChem (National Center for Advancing Translational Sciences (NCATS))
